Records with an inconclusive call do not appear. Calls of active or inactive are those of the source. The call rests on the fitted dose curve; in most records, active means well fitted cell-killing curve with a large enough effect; inconclusive means small, poorly fitted or top-dose-only effect, or effect the other way; inactive means no such curve, though single readings can be large or run the other way.

Potency data for 13 molecules are collected here from PubChem BioAssay AID1345085 (National Center for Advancing Translational Sciences (NCATS), 2018).
Potency means the concentration at half of the fitted maximal effect.

For this assay, the system named is SKOV3. As to the kind of experiment: Confirmatory qHTS for gynecologic anti-cancer compounds from libraries of approved drugs and bioactive compounds. Further: nearly all actives have a fitted effect of over 55% in size. The settings on record: gynecologic cancer cell panel viability, ATPlite luminescence, 48 h; series mostly up to 57.6 µM. The method, boiled down:
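Viability is measured as ATP-dependent luciferase light using ATPlite, read 15 min after reagent addition at room temperature. Compounds, in DMSO, span 57.5 uM down to 0.977 nM over 11 threefold steps for 48 h.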
Background: qHTS replaces the single test concentration by a dilution series.
As for `CCN(CC)CCNC(=O)c1c(C)[nH]c(/C=C2\C(=O)Nc3ccc(F)cc32)c1C`, the Potency is 15.8 µM (active).
The figure for `CCS(=O)(=O)c1cccc(-c2cc(C(=O)NC3CCN(C)CC3)c(C)c3[nH]c4ncc(C)cc4c23)c1` is 4.76 µM (active); for `c1nc2nc(Nc3ccc(N4CCOCC4)cc3)nc(NC3CCCCC3)c2[nH]1` it is “inactive”; for `CC(Oc1cc(-n2cnc3ccc(CN4CCN(C)CC4)cc32)sc1C(N)=O)c1ccccc1C(F)(F)F` (stereo not drawn) it is 19.3 µM (active).
With `COc1cc(Nc2ncc3c(n2)-c2ccc(Cl)cc2C(c2c(F)cccc2OC)=NC3)ccc1C(=O)O`, the Potency result is “inactive”.
The figure for `CCCCc1nc2cc(/C=C/C(=O)NO)ccc2n1CCN(CC)CC` is 0.769 µM (active); for `COc1cc2c(NC3CCN(C(C)C)CC3)nc(C3CCCCC3)nc2cc1OCCCN1CCCC1` it is 30.6 µM (active).
To `CNC(=O)c1ccccc1Nc1nc(Nc2ccc(N3CCOCC3)cc2OC)ncc1Cl` belongs 6.85 µM (active); to `N#CC1(c2cccc(C(=O)Nc3cc(Oc4ccc5nc(NC(=O)C6CC6)sc5n4)ccc3F)c2Cl)CC1`, 17.2 µM (active); to `CNCc1ccc(-c2[nH]c3cc(F)cc4c3c2CCNC4=O)cc1`, “inactive”.
In the case of `CCc1c2c(nc3ccc(O)cc13)-c1cc3c(c(=O)n1C2)COC(=O)[C@]3(O)CC`, the Potency was 0.0243 µM (active).
With `Cc1c(C)n(Cc2ccc(-c3ccccc3C(=O)O)cc2)c2ccc(C(=O)N[C@@H](C)c3ccc([N+](=O)[O-])cc3)cc12`, the Potency result is “inactive”.
The entry for `CCOC(=O)C1=C(C)NC2=C(C(=O)CC(C)(C)C2)C1c1ccc(-c2ccccc2)cc1` (stereo not drawn) is “inactive”.
